According to publication PMC5540273 (PLoS ONE, 2017):

How the values were obtained:
Conditions in all cases: concentration: 1 μM, replicates: in singlicate; n = 1
AAK1 = tested on: AAK1
ABL1-nonphosphorylated = tested on: ABL1-nonphosphorylated
ABL1-phosphorylated = tested on: ABL1-phosphorylated
ABL2 = tested on: ABL2
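Also: KINOMEscan kinase panel screen.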

Row | SMILES | %Inh (AAK1) | %Inh (ABL1-nonphosphorylated) | %Inh (ABL1-phosphorylated) | %Inh (ABL2)
1 | CCS(=O)c1ccc(-c2coc3ccc(-c4nnc(C)o4)cc23)cc1 (stereo not drawn) | 0% | 27% | 0% | 0%
2 | COC(=O)c1c(-c2ccccc2)c2cc(Br)ccc2c(=O)n1Cc1ccc(NC(=O)CCC(=O)O)cc1 | 13% | 38% | 0% | 18%
3 | CCc1ccc(-c2ccc3c(c2)-c2nn(C)cc2S(=O)(=O)N3C)cc1 | 19% | 31% | 0% | 0%
4 | Cc1cccc(-c2cc(-c3c[nH]nc3-c3ccccn3)ccn2)c1 [GW679395] | 14% | 68% | 29% | 48%
5 | COc1cc2ncn(-c3cc(OCCCc4ccccc4)c(C(N)=O)s3)c2cc1OC [GSK205189] | 35% | 0% | 0% | 5%
6 | Cc1nnc(-c2ccc3ncn(-c4ccc(S(C)=O)cc4)c3c2)o1 (stereo not drawn) | 0% | 22% | 0% | 6%
7 | CCC(=O)c1c(-c2ccccc2)c2cc(Cl)ccc2c(=O)n1Cc1cc(C(=O)NC2CC2)n(C)n1 | 20% | 20% | 0% | 9%
8 | COc1cc(Nc2nccc(N3CCC(NC(=O)C(C)c4ccc(Cl)cc4)C3)n2)cc(OC)c1OC (stereo not drawn) [GSK1379757] | 37% | 0% | 0% | 7%
9 | Nc1nc(N)c2nc(-c3ccccc3)[nH]c2n1 [SKF-12778] | 23% | 18% | 15% | 9%
10 | FC(F)(F)c1ccc(-c2ncn(CCCN3CCOCC3)c2-c2ccncc2)cc1 [SB-217780] | 7% | 44% | 0% | 8%
11 | COC(=O)c1c(-c2ccccc2)c2cc(C)ccc2c(=O)n1Cc1ccccc1 | 1% | 53% | 0% | 6%
12 | Cc1ccc(Oc2ccc(Nc3ncnc4cc[nH]c34)cc2C)cn1 | 0% | 19% | 0% | 0%
13 | Nc1ncnc2c1ncn2-c1ccc(Cl)cc1 [AH2635] | 0% | 0% | 0% | 0%
14 | CN1C(=O)C(Nc2ccccc2)=C(c2ccccc2)C1=O [SB-300079] | 0% | 0% | 6% | 0%
15 | COc1cc2ncn(-c3cc(OCc4ccc(S(C)(=O)=O)cc4)c(C(N)=O)s3)c2cc1OC [GW869979] | 0% | 0% | 13% | 14%
16 | COc1ccc(CNC(=O)NC2CCN(c3ccnc(Nc4ccc(F)cc4)n3)C2)cc1 (stereo not drawn) [GSK1379706] | 32% | 0% | 0% | 2%
17 | CCCC(=O)Nc1n[nH]c2ncc(-c3cccc4ccccc34)cc12 [SB-642057] | 27% | 0% | 27% | 11%
18 | COc1cccc(-n2cnc3c(N)ncnc32)c1 [SKF-97416] | 0% | 56% | 46% | 8%
